Among the data in PubChem BioAssay AID463195 (Sanford-Burnham Center for Chemical Genomics, 2010) are inhibition values, retold here.

Among all 330,000 compounds or so, about 4,600 (1.4%) were called active. The entries come from a sample that favours actives as a whole. Values without a mark were called inactive.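 Rule for the calls: active = inhibition of 40% or more at the single tested concentration; inactive = the rest.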

This experiment in a line: growth inhibitors of isogenic TIM10 control yeast, primary screen, counter-screen for tim10-1 yeast inhibitor project, luminescence, uHTS (AID 463195).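 Note: wild-type TIM10 isogenic control strain grown at permissive 25 °C; 0% = DMSO yeast wells and 100% = minimal medium wells without yeast.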 The note with it: S. cerevisiae TIM10 strain growth, BacTiter-Glo luminescence, 24 h; at 10 µM; active compounds read high. In general terms: The purpose of a counterscreen is to sort out artefacts and off-target activity.
For orientation: inhibition means the drop in the measured response relative to a control, in per cent. `Cc1cc2ccccn2c1C(C[N+](=O)[O-])c1c(F)cccc1Cl` (stereo not given): the inhibition was 52.7% (active).

In the case of `CC(C(=O)Nc1ccc(Cl)cc1Cl)N1CC=C(c2ccccc2)CC1` (stereo not given), the inhibition is 15.3%.

On to `CC(=O)Cc1ccc(OC(C)C)cc1`, for which the inhibition was -13.5%.

`O=c1c2ccccc2nc(-c2ccccc2)n1-c1ccccn1`: the inhibition is 9.32%.

With `COc1cccc(N2C(=O)NC(=O)/C(=C\c3ccc([N+](=O)[O-])s3)C2=O)c1`, the inhibition was 78.4% (active).

For `CCc1cccc2c(C#N)cn(CC(=O)N3CCOCC3)c12`, the inhibition was 9.92%.

For `C/C(=N/O)c1ccc2ccc3ccccc3c2c1`, the inhibition is 40.7% (active).

In the case of `Cc1ccc(-c2nc3ccccc3c(=O)n2-c2ccc(Br)cn2)cc1`, the inhibition is 43.5% (active).

`COc1ccc(CCn2c(O)c(C=NC3CC3)c(=O)[nH]c2=O)cc1OC`: the inhibition was 0.042%.

Regarding `C=CC12CN(C)[C@@H]3C4CO[C@H](C[C@H]41)[C@]1(C(=O)Nc4ccccc41)[C@@H]32` (stereo not given in full), the inhibition was -2.08%.

`COc1ccc(N2C(=O)/C(=C/c3ccco3)C(=O)NC2=S)cc1`: the inhibition was -0.32%.

Take `CC[C@H]1CC2CN3CCc4c([nH]c5ccccc45)C(C(=O)OC)(C2)C13` (stereo not given in full): the inhibition is -1.49%.

As to `O=[N+]([O-])c1cnc2ccc3ccccc3c2c1`, the inhibition was -22.9%.

`CC(C)CN1CCN(Cc2ccccc2C(F)(F)F)CC1CCO` (stereo not given): the inhibition is -6.36%.

In the case of `CCCCCn1c(=O)c(C(=O)Nc2c(C)n(C)n(-c3ccccc3)c2=O)c(O)c2ccccc21`, the inhibition was 24.7%.

Take `Cn1c(C(=O)N2CCC(C(=O)N3CCC4(CC3)OCCO4)CC2)cc2sccc21`: the inhibition is 1.3%.

For `C/C(CCc1c[nH]c2ccccc12)=N\O`, the inhibition is 6.37%.

Regarding `CCN1c2nc3c(C)cccn3c(=O)c2CC2(C(=O)N(C)C(=O)N(C)C2=O)C1C` (stereo not given), the inhibition is 5.19%.

As for `O=C1NC(=O)N(c2ccccc2)C(=O)/C1=C/c1ccc([N+](=O)[O-])s1`, the inhibition was 85.5% (active).

On to `O=c1c2ccccc2nc(-c2ccco2)n1-c1ccc(Br)cn1`, for which the inhibition is 5.95%.

`CCN(CC)CCOC(=O)c1cc2cc(COC)ccc2o1`: the inhibition is -10.2%.

Regarding `Cc1cccc(NC(=O)N2CC3CC(C2)c2cccc(=O)n2C3)c1` (stereo not given), the inhibition was -9.99%.

With `Cc1c(C(=O)O)cccc1-n1c(C)cc(/C=C2\C(=O)NC(=O)N(c3ccc4c(c3)OCO4)C2=O)c1C`, the inhibition was -7.16%.

As to `COC(=O)C1=C(c2ccccc2)C[C@@H]2CC[C@H]1N2C(=O)N1CCCCC1`, the inhibition was 28.7%.

For the compound `O=c1c2ccccc2nc(-c2ccc(Cl)cc2Cl)n1-c1ccncc1`, the inhibition is 18.8%.
